Measurements as given in the supplement of paper PMC6555819.

Test system: PPARg homodimer (NR concentration 180 nM)
Assay: PBM binding z-score (relative to random genomic background probes); higher = stronger binding; sequences stand for … in GC…GCGATTGACAGCGTAGAATGAAGG
Procedure, shortened: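 Probes were double-stranded and carried 34-nt variable regions with direct-repeat seeds, single-nucleotide variants, half-site ablations and random human genomic background sequences, printed on custom Agilent 4×180K protein-binding microarrays. Arrays were incubated 1 h with ligand-free nuclear receptor dimers in PBS pH 7.4, 2% milk, 0.02% Triton X-100, 1 mM DTT, 0.2 mg/mL BSA and 0.4 mg/ml salmon testes DNA. Antibodies against each partner (one per run) detected binding, and scanned fluorescence was regression-normalized. Binding z-scores use the random background probes as reference.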

Sequence | PBM binding z-score
CAAACTAGCTCAAAGGTCAAAGTCGAGCCAACCA | 4.6
GGAACGAGGGCAAGTCGATAGCAGAGTTTGATGG | -0.162
CAGCGTAGGTCAGGGCCAGTATAGGAGGAACGTT | 0.304
TATTGTAGATCAACAGGAGGTTAAGAAAGATCGA | 0.72
CAGCCTAGGTCAGGGCCAATATAGGAGGAACGTT | 0.413
CTCGAAAAGTCGTGCTCAGGTGAGTATACCAAAC | 1.15
GCGATTGGGGCAAAGCAGGTTACCATAAGGTTGG | 0.213
TCGTGTAGATCAACAGGAGGTTAAGAAAGATCGA | 0.211
CCTATTAGTTTACCATAAGGGCAACCGAAGCTCG | 1.47
GCTAGTCGGTCAGTAAAAGGTCACACACCGGTCG | 4.9
TCTATTAGTTGAACGGCAACCGACGAGTCCGTTT | 0.735
ATCTCTAAGTAACAAGTTCAGTGAAAGAGAGGAC | 1.43
GCTAGTTGGTCAGTAAAAGGTCCCACACCGGTCG | 0.327
TCATATAGGTAAACGGTGAAAGTCGGTGTGGTAA | 0.811
ACTAGTTGGTCAGCTGAGGTCACATACAATTCGG | 2.09
CGTCCAAGGTCATAGGAGGTCAGTGAGGACAGAT | 5.73
TCATATAGGTAAATGCTAGGTGAAAGTGCGATCT | 1.41
TCCAGTAGGTTAGGGGCATTCAGAATGGCGTCGA | 1.01
CTCGAAAGGTCGTGCTCAGGTGAGTAGACCAAAC | 3.39
CCTAGTAGGTCAGGAGGTCACACACCGGATATGA | 4.99
CAAACTAGGTCACGAAAGTTCAAAGTCGAATGAC | 4.73
TCTTGTAGATCAAGGGTTAAGAAAGCCGAAGCCT | 1.12
